Experimental findings from PubChem BioAssay AID504444 (National Center for Advancing Translational Sciences (NCATS), 2011) are described below.

The whole screen tested about 360,000 compounds, of which about 7,500 (2.1%) were called active. Where a call stands in place of a potency, no number is given. About 20% were inconclusive and are not listed. The sample as a whole holds a higher share of actives than the screen did. Values without a mark were called inactive. Calls follow the shape of the dose curve; as a rule, active = well fitted inhibition curve with a large enough effect; inconclusive = small, poorly fitted or top-dose-only effect, or effect the other way; inactive = flat fitted curve, though single readings scatter.
Potency is read from the fitted curve at half-maximal effect.

The assay is described as follows: Nrf2 qHTS screen for inhibitors. Also: nearly all actives have a fitted effect of over 60% in size. As to conditions: A549 ARE-Fluc reporter, luciferase luminescence, 18-24 h; series mostly up to 46 µM. In outline: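 Nrf2 activity is the BugLite luminescence, read 15 min after reagent at room temperature, following CellTiter-Fluor cytotoxicity readout (30 min, 37C). Compound titrations were applied for 18-24 h to 5000 A549 ARE_Fluc cells/well in 5% FBS OPTI-MEM.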
In general terms: qHTS replaces the single test concentration by a dilution series.
Turning to `Cc1cccc(C(=O)OCC(=O)Nc2sc3c(c2C#N)CCC3)c1`, the Potency result was “inactive”.
With `CCN(CC)c1ccc(NC(=O)CN2C(=O)c3cccnc3Oc3ccc(Cl)cc32)c(C)c1`, the Potency entry is “inactive”.
With `COc1ccc(C2=NC3(CCCCC3)N(CC(=O)Nc3ccc(C(C)C)cc3)C2=O)cc1`, the Potency result is “inactive”.
On to `CC(=O)c1c(C)[nH]c(C(=O)OCC(=O)Nc2cc(S(=O)(=O)N3CCCCC3)ccc2C)c1C`, for which the Potency result was “inactive”.
As to `COc1cc2c(-c3ccc4c(c3)OCO4)c(-c3ccsc3)oc(=O)c2cc1OC`, the Potency result was “inactive”.
Still for that read-out and setting: then `O=C1C=C(c2cccc(Cl)c2O)C[C@@H](c2ccc(F)cc2)C1`, with “inactive”; and `COCCn1c(SCC(=O)Nc2ccccc2F)nc2c(c1=O)SCC2`, with 4.11 µM (active); and `O=C(NCC12CC3CC(CC(C3)C1)C2)c1cc2nc(-c3ccccc3)cc(C(F)(F)F)n2n1`, with “inactive”.
For the compound `COc1ccccc1C(=O)Nc1ccc(OCc2nnc3c4ccccc4c(C)nn23)cc1`, the Potency was 9.2 µM (active).
Turning to `Cc1cccc(N2C(=O)c3ccc(C(=O)Nc4cccc(C(=O)O)c4)cc3C2=O)c1`, the Potency entry is “inactive”.
With `CC(C)c1ccc(-c2noc(C3CCCN(S(C)(=O)=O)C3)n2)cc1` (stereo not given), the Potency result was “inactive”.
Same read-out and setting: the value for `COc1ccc(Cl)cc1NC(=O)CN(C)CC(=O)Nc1ccc2c(c1)OCO2` was “inactive”; that for `COc1ccc(CCC(=O)c2ccc(OC)cc2)cc1` was “inactive”; that for `CC1CCN(S(=O)(=O)c2ccc3c(ccn3CCC(=O)NCc3ccc(N(C)C)cc3)c2)CC1` was “inactive”.
For the compound `CCCCNc1nc2c(c(=O)n(C)c(=O)n2C)n1Cc1cccc(OC)c1`, the Potency is 5.8 µM (active).
With `COc1ccccc1N1CCN(c2ccc(=O)n(CC(=O)NCc3ccc(OC(C)C)cc3)n2)CC1`, the Potency result was “inactive”.
For `COc1ccc(NC(=O)CSC2=Nc3ccccc3C3=NC(CC(=O)NCc4ccccc4OC)C(=O)N23)cc1Cl` (stereo not given), the Potency result was “inactive”.
Still for that read-out and setting: then `COCCOC(=O)C1=C(C)NC(=O)NC1c1ccc(Cl)cc1` (stereo not given), with “inactive”; and `Cn1nnnc1SCCCNCc1cccc(OCc2ccc(Cl)cc2)c1`, with “inactive”; and `O=S(=O)(c1ccc(Br)cc1)c1nc(-c2ccccc2)oc1NCc1cccnc1`, with 20.6 µM (active).
With `O=S(=O)(c1ccccc1)N1CCc2ccccc21`, the Potency entry is “inactive”.
For `O=C(OCCOc1ccccc1F)c1cc(S(=O)(=O)N2CCOCC2)ccc1F`, the Potency entry is “inactive”.
Take `CC(=O)N1c2ccc(S(=O)(=O)N3CCCC(C(=O)Nc4cccc(Cl)c4)C3)cc2CC1C` (stereo not given): the Potency was 6.51 µM (active).
The same measure, in the same setting: the value for `CC1CN(C(=O)N2CCC(C(=O)NCc3cccs3)CC2)c2ccccc2O1` (stereo not given) was “inactive”; that for `COc1ccc(S(=O)(=O)N2CCCCC2)cc1NC(=O)COc1ccccc1` was “inactive”; that for `CSCCC(NC(=O)c1ccccc1)C(=O)N1CCN(Cc2ccc(Cl)cc2)CC1` (stereo not given) was “inactive”.
Still for that read-out and setting: then `CC(C)c1ccc(NC(=O)Cn2c3ncccc3c(=O)n2-c2ccccc2)cc1`, with “inactive”; and `Cc1cc(Cl)ccc1OCC(=O)N(Cc1ccc(N(C)C)cc1)C1CCS(=O)(=O)C1` (stereo not given), with “inactive”; and `CNC(=S)N1CCN(c2ccccn2)CC1`, with “inactive”.
For `Cc1ccc(O)c(NC(=O)CCS(=O)(=O)c2nc(-c3ccc4c(c3)OCO4)cc(C(F)(F)F)n2)c1`, the activity change, negative = inhibition is 8.08% [at 9.27 µM].
`CCOC(=O)c1ccc(NC(=O)C2CC(=O)N(c3ccc(C(C)C)cc3)C2)cc1` (stereo not given): the Potency entry is “inactive”.
Take `CC(C)(C)OC(=O)C[C@@H]1C/C=C\C[C@H](CC(=O)N[C@@H](CO)Cc2ccccc2)C(=O)N[C@H](Cc2ccccc2)COC1=O`: the Potency result was “inactive”.
Still for that read-out and setting: then `Cn1nccc1C(=O)NC1CCCc2c1cnn2-c1ccc(F)cc1F` (stereo not given), with 0.184 µM (active); and `COc1ccc(N2CCN(C3=NS(=O)(=O)C(c4cccc(Br)c4)=C3C)CC2)cc1`, with “inactive”; and `CNC(=O)c1ccsc1NC(=O)c1ccc(S(=O)(=O)N2CCOCC2)cc1`, with “inactive”.
Take `Cc1cccc(-c2nc(SCc3ccc(Br)cc3)n3[nH]c(=O)cc3n2)c1`: the Potency result was “inactive”.
Consider `COc1cccc(CNC(=O)CSc2c3c(nc4cc(Cl)ccc24)CCCC3)c1`, for which the Potency result was “inactive”.
As for `CC(C)C(NS(=O)(=O)c1cccs1)C(=O)Nc1nc(C(C)(C)C)cs1` (stereo not given), the Potency was 18.4 µM (active).
Turning to `O=[N+]([O-])c1cc(Br)c(O)c(/C=N/Nc2nc3ccccc3s2)c1`, the Potency entry was “inactive”.
The same measure, in the same setting: then `CCOc1cc(C(=O)N(Cc2ccccc2)c2ccc(C)cc2)ccc1OCC(=O)N1CCOCC1`, with “inactive”; and `Cc1ccc(C(CC(=O)O)NC(=O)c2ccc(S(=O)(=O)N3CCCC3)cc2)cc1` (stereo not given), with “inactive”.
Turning to `O=C(CCC(=O)N1CCN(S(=O)(=O)c2ccc(Cl)cc2)CC1)NCc1cccc(C(F)(F)F)c1`, the Potency was 8.2 µM (active).
For `O=C(CCn1c(=O)[nH]c2ccccc2c1=O)NCCCN1CCN(c2cccc(Cl)c2)CC1`, the Potency result was “inactive”.
Same read-out and setting: the value for `CC1(C)CC(N2CCN(C(c3ccccc3)c3ccccc3)CC2)=CC(=[N+]2CCCCC2)C1` was 7.31 µM (active); that for `COc1cc(C(=O)NCC2(c3ccccc3)CCCC2)ccc1OC(C)C` was “inactive”.
As to `O=C(Cn1c(=O)n(Cc2cccs2)c(=O)c2cccnc21)Nc1ccc(F)cc1`, the Potency result is “inactive”.
For the compound `CN1CCN(c2ccc(NC(=O)c3cc(Cl)c4c(c3)OCCO4)cc2)CC1`, the Potency result was “inactive”.
Still for that read-out and setting: then `Cn1c2ccccc2c2c(C(=O)N3CCN(c4ccc(F)cc4)CC3)cn(C3CCCC3)c(=O)c21`, with 25.9 µM (active); and `COc1cc(C(=O)OCC(=O)NC23CC4CC(CC(C4)C2)C3)cc(OC)c1OC`, with “inactive”.
As for `O=[N+]([O-])c1ccccc1/C=C/CN1CCC(O)CC1`, the Potency result was “inactive”.
Consider `CCOc1ccccc1NC(=O)COc1ccc(S(=O)(=O)N2CCCC2)cc1`, for which the Potency entry was “inactive”.
With `CCc1cc2c(NC(Cc3ccccc3)C(=O)O)ncnc2s1` (stereo not given), the Potency result is “inactive”.
On the same count and under the same terms, then `Cc1cc2n(n1)C(c1cc(C(C)(C)C)c(O)cc1O)Nc1ccccc1-2` (stereo not given), with “inactive”.
With `O=C(N[C@@H]1C/C=C\C[C@@H](CC(=O)N(CCO)Cc2ccccc2)C(=O)N[C@H](Cc2ccccc2)COC1=O)OCC1c2ccccc2-c2ccccc21`, the Potency entry was “inactive”.
`C=CCNC(=O)c1cc2nc(C3CC3)cc(C(F)F)n2n1`: the Potency entry was “inactive”.
As to `COc1ccc(-n2c(C)cc(C(=O)CSc3nnc(-c4cccs4)o3)c2C)cc1`, the Potency is 18.4 µM (active).
Take `Cc1ccccc1-c1nc2cc(NC(=O)c3cccc(OCCC(C)C)c3)ccc2o1`: the Potency was 6.51 µM (active).
Still for that read-out and setting: the value for `CCc1ccccc1NC(=O)Cn1c(=O)n(CC2CCC(C(=O)NCCc3ccccc3)CC2)c(=O)c2ccccc21` (stereo not given) was “inactive”; that for `CC[C@]12c3[nH]c4cc(CCC(=O)N(C)C)ccc4c3CCN1C(=O)[C@@H](CC(=O)NCCCn1ccnc1)C[C@@H]2C(=O)N1CCN(C(=O)C2CC2)CC1` was “inactive”.
Turning to `Cc1nc2ccccc2c(C(=O)O)c1-c1ccccn1`, the Potency result was “inactive”.
In the case of `Cc1cccc(Nc2nc(NCCO)nc(N3CCCC3)n2)c1`, the Potency result is “inactive”.
In the case of `COc1cccc(NS(=O)(=O)c2ccc(-c3coc(C)n3)cc2)c1`, the Potency entry is “inactive”.
Regarding `O=C(N/N=C/c1cccc([N+](=O)[O-])c1)c1ccncc1`, the Potency result was “inactive”.
With `COc1ccc(-c2cc(C(F)(F)F)n3nc(-c4ccccc4)cc3n2)cc1OC`, the Potency result was “inactive”.
Take `COc1ccc(S(=O)(=O)N2C[C@H]3CON(C)[C@H]3C[C@H]2c2cccc(Br)c2)cc1`: the Potency entry was “inactive”.
With `COc1ccc(N(C)C(=O)CCS(=O)(=O)c2cccc3nsnc23)cc1`, the Potency entry is “inactive”.
Regarding `Fc1ccc2[nH]c3c(N4CCN(Cc5ccc6c(c5)OCO6)CC4)ncnc3c2c1`, the Potency is 10.3 µM (active).
For `O=C(c1cc(COc2ccc(F)c(F)c2)on1)N1CCOCC1`, the Potency result was “inactive”.
On to `Cc1cc(C)cc(NC(=O)CSc2nc3nccnc3c(=O)n2CCc2c[nH]c3ccccc23)c1`, for which the Potency entry is “inactive”.
`O=C(NCC1CCCCC1)c1cc(S(=O)(=O)N2CCCCC2)ccc1N1CCOCC1`: the Potency entry is “inactive”.
In the case of `CC(C)OC(=O)CN1CCN(c2ccc(Cl)cc2)CC1`, the Potency is 16.4 µM (active).
The same measure, in the same setting: then `COc1ccc2ncc3c(-c4ccc(C)c(C)c4)nn(CC(=O)NC4CCCC4)c3c2c1`, with “inactive”; and `O=C(Cc1ccccc1)NC(=S)Nc1ccc(N2CCCCC2)cc1`, with “inactive”; and `CCN(CC)S(=O)(=O)c1ccc(N2CCOCC2)c(NC(=O)C(C)Oc2ccc(F)cc2)c1` (stereo not given), with “inactive”.
`COc1cc(CNCCN(C)C)ccc1OCc1c(F)cccc1Cl`: the Potency result was “inactive”.
As for `COc1ccc(C2(c3ccc(OC)cc3)NC(=O)N(CC(=O)Nc3cc(C)on3)C2=O)cc1`, the Potency result is “inactive”.
With `COc1ccccc1N1CCN(C(=O)CCS(=O)(=O)c2ccc3c(c2)NC(=O)C(C)S3)CC1` (stereo not given), the Potency entry was “inactive”.
The same measure, in the same setting: then `CC(C)(C)OC(=O)NNc1c2ccccc2nc2ccccc12`, with 23.1 µM (active).
On to `COc1ccc(C/C(C)=N/NC(=O)c2ccncc2)cc1`, for which the Potency result is “inactive”.
Same read-out and setting: then `COc1c(Cl)cc(C(=O)N(Cc2ccccc2F)C2CCS(=O)(=O)C2)cc1Cl` (stereo not given), with “inactive”; and `Cc1cccc(NS(=O)(=O)c2ccc(C)c(C(=O)NCc3cccnc3)c2)c1`, with “inactive”.
On to `CCCCNC(=O)CSc1nc2ccc(NC(=O)CSc3nnc(N)s3)cc2s1`, for which the Potency was 16.4 µM (active).
For the compound `Cc1ccc(N2C(=O)N3[C@@H]4c5ccccc5OC[C@@H]4[C@@H](c4ccccc4)[C@@]3(C)C2=O)cc1`, the Potency entry was “inactive”.
For `Nc1ccc2c(c1)C(=Cc1cccnc1)c1ccccc1-2`, the Potency result is “inactive”.
For `CN(C)CCCNC(=O)/C=C/c1ccc(OCc2c(F)cccc2Cl)cc1`, the Potency was 20.6 µM (active).
Turning to `Cc1ccc(CN(C(=O)COc2ccc(Cl)cc2C)C2CCS(=O)(=O)C2)o1` (stereo not given), the Potency entry is “inactive”.
Turning to `Cc1ccc(CNC(=O)c2cc(-c3ccccc3C)n(CC3CC(c4cccc([N+](=O)[O-])c4)=NO3)n2)cc1` (stereo not given), the Potency result was “inactive”.
For `COc1ccccc1OCCNc1cc(N2CCOCC2)ccc1[N+](=O)[O-]`, the Potency entry was “inactive”.
The same measure, in the same setting: the value for `O=C(NCCCN1CCOCC1)c1ccc(N2CCCC2)c([N+](=O)[O-])c1` was “inactive”.
`O=C(Nc1ccncc1)c1c(F)cccc1F`: the Potency is 9.2 µM (active).
Turning to `Cc1ccc(S(=O)(=O)N2CCC(C(=O)Nc3cc(C)ccc3C)CC2)cc1`, the Potency result is “inactive”.
Consider `O=C(N[C@H]1C/C=C\C(c2cccc(F)c2)N(Cc2ccccc2)C(=O)C1)OCC1c2ccccc2-c2ccccc21` (stereo not given in full), for which the Potency result is “inactive”.
On to `CCC(C(=O)Nc1cc(OC)ccc1OC)n1c(=O)c(C(F)(F)F)nc2ccccc21` (stereo not given), for which the Potency entry was “inactive”.
Still for that read-out and setting: the value for `COc1ccccc1-c1cc2nc(C)c(CCC(=O)O)c(C)n2n1` was 3.66 µM (active); that for `COc1ccc(CCNC(=O)c2ccccc2-c2ccccc2C(=O)O)cc1OC` was “inactive”.
